# Experimental data reported in PubChem BioAssay.
# Values joined by “and” are separate entries in the source; they are usually repeats but may differ in a detail not shown here. Equal entries are not always repeated. Active and inactive are the calls of the source. Unless noted, the rule behind the calls is not given here.
# Legend:
# [1] = hESC survival regulators, cell-based (AID 493140); settings: human embryonic stem cell survival screen; stronger effect = higher value;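 note: cells exposed to compounds for four days before counting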
# [2] = stimulators of insulin release from INS-1E, primary screen, cell-based, 5 mM glucose, NPC library (AID 1117329;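 active = compound raises insulin release from rat beta cells at 5 mM glucose, no numeric limit stated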); settings: rat INS-1E insulin secretion, at 10 µM, stronger effect = higher value
# [3] = growth inhibition of GSK3B-pretreated HCT116 cells – cell-based, CellTiter-Glo, 0.2 to 20 µM (AID 1117336;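 active = compounds lowering colon cancer cell viability after pretreatment blocking the GSK3B kinase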); settings: HCT116 viability after GSK3B inhibitor, at 20 µM, stronger effect = higher value
# [4] = inhibition of endothelial tube formation, primary screen, imaging, VEGF stimulated, CD31 staining, tube area, NPC library (AID 1117340;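 active = compound that reduces growth-factor-driven endothelial tube area in a mixed cell culture, no cutoff stated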); settings: VEGF-stimulated ADSC/ECFC co-culture, at 10 µM, stronger effect = higher value
# [5] = glucagon-like peptide 1 release enhancers, primary assay, NCI-H716 cell line, NPC library (AID 1117341;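 active = compound raises GLP1 secretion from the human gut endocrine cells, with no numeric limit stated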); settings: NCI-H716 cells, at 10 µM, stronger effect = higher value
# [6] = HCT116 colon cancer cell growth inhibition, primary screen, CellTiter-Glo luminescence, NPC library (AID 1117342;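 active = compounds that lower survival of HCT116 colon cancer cells in the luminescence readout, no numeric limit stated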); settings: at 20 µM (top of the series)
# [7] = CellTiter-Glo luminescent readout of SW480 viability loss, NPC library primary (AID 1117343;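 active = compounds that lower viability of the colon cancer cells in the luminescence readout, with no numeric limit stated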); settings: CellTiter-Glo luminescence; at 20 µM (top of the series) unless noted
# [8] = decreased DLD-1 cellular survival, CellTiter-Glo luminescent readout, NPC compound collection, primary HTS (AID 1117346;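 active = compounds that lower survival of DLD-1 colon cancer cells in the luminescence readout, no cutoff given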); settings: DLD-1 viability, CellTiter-Glo luminescence; at 20 µM (top of the series)
# [9] = molecular target: 6-phosphogluconate dehydrogenase, decarboxylating (Homo sapiens) (UniProt P52209); assay: 6PGD enzyme inhibitors, primary screen, biochemical, human, recombinant enzyme, NADPH absorbance (AID 1159550;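 active = at least 20% inhibition of 6-phosphogluconate dehydrogenase activity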); settings: recombinant 6PGD, NADPH absorbance 341 nm; at 10 µM; stronger effect = higher value
# Sequence of 6-phosphogluconate dehydrogenase, decarboxylating (Homo sapiens) (P52209 whole entry, looked up): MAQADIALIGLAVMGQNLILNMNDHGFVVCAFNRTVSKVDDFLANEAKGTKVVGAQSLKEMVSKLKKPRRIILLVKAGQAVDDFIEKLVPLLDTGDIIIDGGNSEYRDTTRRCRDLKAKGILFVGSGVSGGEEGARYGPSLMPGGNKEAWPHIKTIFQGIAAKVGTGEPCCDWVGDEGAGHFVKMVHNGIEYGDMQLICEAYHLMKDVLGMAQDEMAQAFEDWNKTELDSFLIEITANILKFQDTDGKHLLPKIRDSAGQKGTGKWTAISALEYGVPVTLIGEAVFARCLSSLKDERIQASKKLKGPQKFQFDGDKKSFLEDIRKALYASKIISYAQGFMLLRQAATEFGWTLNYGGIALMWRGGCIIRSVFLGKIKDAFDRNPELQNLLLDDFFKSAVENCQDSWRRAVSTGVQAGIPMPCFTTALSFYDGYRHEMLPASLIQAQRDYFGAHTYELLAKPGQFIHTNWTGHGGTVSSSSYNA
# [10] = modulation of C. elegans fzo-1 (AID 1259413);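 note: fzo-1 mutant C. elegans worms in liquid wells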; settings: C. elegans fzo-1 modulator screen, mean read-out; stronger effect = higher value
# [11] = differential killing of epithelial or mesenchymal cells, primary screen, imaging, PC-3E GFP, TEM4-18 mCherry, co-culture (AID 1345086;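 active = compounds killing one labelled cell type while sparing the other, by normalised counts and ratio limits, not self-fluorescent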;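 for all read-outs here: cells exposed to compound for 72 h before imaging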;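 for red/green cell ratio (normalised): normalised mesenchymal count divided by normalised epithelial count so high means epithelial killing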); settings: imaging cell counts, at 1 µM; for red/green cell ratio (normalised): actives lie on both sides, counts scaled to control wells, 1 = unselective
# [12] = survival rescue of mitochondrial mutant cells in low glucose, primary screen, MELAS cybrids, Rieske KO mouse fibroblasts, CellTiter-Glo (AID 1508586;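 active = mean z-score across replicates of 1.96 or higher in either the MELAS or the Rieske mutant cell line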;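 note: z relative to plate mean and SD of compound and empty wells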)
# [13] = molecular target: NAD(+) hydrolase SARM1 (Homo sapiens) (UniProt Q6SZW1); assay: SARM1 TIR NADase inhibitors, cell lysate, NAD-Glo luminescence (AID 1508614;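 active = compound whose remaining NAD level is above about 45 nM, limit read from the data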;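 note: higher remaining NAD means stronger inhibition of SARM1 NADase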); settings: SAM-TIR HEK293T lysate NADase, at 1 µM, stronger effect = higher value
# Sequence of NAD(+) hydrolase SARM1 (Homo sapiens) (Q6SZW1 whole entry, looked up, the tested form may be a part): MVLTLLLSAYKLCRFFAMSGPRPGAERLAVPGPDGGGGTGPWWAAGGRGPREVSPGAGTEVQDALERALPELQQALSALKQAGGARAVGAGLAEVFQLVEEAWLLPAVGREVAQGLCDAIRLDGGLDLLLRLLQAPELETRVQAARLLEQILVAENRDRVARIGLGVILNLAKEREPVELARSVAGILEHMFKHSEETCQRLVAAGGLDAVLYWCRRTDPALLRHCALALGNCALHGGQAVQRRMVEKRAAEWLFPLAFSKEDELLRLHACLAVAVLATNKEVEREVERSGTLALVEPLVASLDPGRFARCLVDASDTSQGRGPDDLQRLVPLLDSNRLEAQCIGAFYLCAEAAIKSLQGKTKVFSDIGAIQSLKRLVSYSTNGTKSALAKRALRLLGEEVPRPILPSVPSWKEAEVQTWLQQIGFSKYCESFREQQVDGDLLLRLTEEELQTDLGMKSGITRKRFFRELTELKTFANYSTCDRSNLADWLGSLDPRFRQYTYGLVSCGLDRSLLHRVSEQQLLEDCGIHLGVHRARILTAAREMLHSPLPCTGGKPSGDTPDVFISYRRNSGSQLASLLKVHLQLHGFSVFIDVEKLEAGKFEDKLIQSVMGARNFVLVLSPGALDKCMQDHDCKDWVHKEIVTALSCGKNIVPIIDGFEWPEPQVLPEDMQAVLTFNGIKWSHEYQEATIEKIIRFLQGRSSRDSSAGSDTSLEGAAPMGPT
# [14] = molecular target: Mitogen-activated protein kinase 7 (Homo sapiens) (UniProt Q13164); assay: ERK5 transactivation activators in reporter cells, primary screen, cell-based, HTS (AID 1508626;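 active = luciferase signal above three times the same-plate solvent-only control wells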;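 note: luciferase driven by Gal4-ERK5 fusion binding five Gal4 sites before minimal TATA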); settings: HeLa Gal4-ERK5 transactivation, 18 h, at 5 µM, stronger effect = higher value
# Sequence of Mitogen-activated protein kinase 7 (Homo sapiens) (Q13164 whole entry, looked up, the tested form may be a part): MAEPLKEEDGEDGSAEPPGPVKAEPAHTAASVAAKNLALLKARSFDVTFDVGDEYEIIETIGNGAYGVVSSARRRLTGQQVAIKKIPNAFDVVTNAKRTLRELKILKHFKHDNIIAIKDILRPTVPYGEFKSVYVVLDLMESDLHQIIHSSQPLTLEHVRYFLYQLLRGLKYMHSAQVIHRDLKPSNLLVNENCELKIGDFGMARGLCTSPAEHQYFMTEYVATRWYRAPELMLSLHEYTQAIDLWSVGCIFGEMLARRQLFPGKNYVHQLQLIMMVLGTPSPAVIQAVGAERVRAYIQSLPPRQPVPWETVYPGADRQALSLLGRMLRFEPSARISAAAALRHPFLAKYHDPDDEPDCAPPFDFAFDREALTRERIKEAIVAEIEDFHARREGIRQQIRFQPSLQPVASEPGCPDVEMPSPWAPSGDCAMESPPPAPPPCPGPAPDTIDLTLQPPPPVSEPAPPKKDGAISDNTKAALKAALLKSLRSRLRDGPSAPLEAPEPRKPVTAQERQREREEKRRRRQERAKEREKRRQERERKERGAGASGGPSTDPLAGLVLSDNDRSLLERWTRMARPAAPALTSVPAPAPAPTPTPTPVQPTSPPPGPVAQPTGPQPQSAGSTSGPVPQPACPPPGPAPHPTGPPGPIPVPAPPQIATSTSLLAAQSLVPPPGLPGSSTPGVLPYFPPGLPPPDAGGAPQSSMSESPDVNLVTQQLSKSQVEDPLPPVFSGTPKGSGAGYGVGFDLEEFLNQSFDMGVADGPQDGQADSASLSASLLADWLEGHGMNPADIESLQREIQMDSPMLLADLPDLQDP
# [15] = viability rescue of complex I mutant cybrids, primary screen, cell-based, galactose medium, ATP luminescence (AID 1645843;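 active = z-score of at least 1.8 in each of two replicates, scored against plate mean and spread of sample wells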;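 note: positive z means more ATP and so rescue of galactose-driven cybrid death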); settings: complex I mutant cybrid cells, 72 h, stronger effect = higher value
# [16] = LFS_MB_P medulloblastoma growth inhibition, cell-based, chromothripsis tumors, cisplatin or BGB combos (AID 1671449; in the data active = inhibition above about 80%;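 note: cells exposed for 96 hours; 0% = vehicle DMSO and 100% = killing by high DMSO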); settings: LFS_MB_P medulloblastoma cells
# [17] = ICB984 medulloblastoma cell growth inhibition, synergistic combos for chromothripsis tumors, cisplatin or BGB combos (AID 1671451); settings: ICB984 medulloblastoma cells, drug combinations, stronger effect = higher value;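 note: cells exposed for 96 hours before readout; 0% = vehicle DMSO and 100% = killing by high DMSO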
# [18] = measured here: epithelial PC-3E GFP cell survival
# [19] = measured here: mesenchymal TEM4-18 mCherry cell survival
compound,measurement,setting,value
COc1cc(Cc2cnc(N)nc2N)cc(OC)c1OC,survival,[1],17.1 (inactive)
same,insulin secretion stimulation,[2],-1.7% (inactive)
same,viability decrease,[3],-3% (inactive)
same,tube area decrease,[4],2% (inactive)
same,GLP1 secretion stimulation,[5],4.6% (inactive)
same,inhibition of viability,[6],28.8% (inactive)
same,viability decrease (inhibition),[7],39.7% (inactive)
same,viability decrease (inhibition),[8],9.15% (inactive)
same,inhibition,[9],-0.293% (inactive)
same,mean signal,[10],243 (inactive)
same,red/green cell ratio (normalised),[11],1.12 (inactive)
same,normalised cell number,[11]; [18],0.91
same,normalised cell number,[11]; [19],1.02
same,z-score,"[12]; MELAS cybrid survival, CellTiter-Glo 48 h, stronger effect = higher value",-0.0749 (inactive) and 0.787 (inactive) and 0.308 (inactive)
same,z-score,"[12]; Rieske KO mouse fibroblast survival, CellTiter-Glo 72 h",-0.219 and -0.384 and -0.669
same,remaining NAD,[13],10 nM (inactive)
same,luciferase signal,[14],48 AU (inactive)
same,z-score,[15],0.49 (inactive) and 0.045 (inactive) and 0.71 (inactive)
CCn1cc(C(=O)O)c(=O)c2ccc(C)nc21,survival,[1],18 (inactive)
same,insulin secretion stimulation,[2],-1.7% (inactive)
same,viability decrease,[3],10.1% (inactive)
same,tube area decrease,[4],2% (inactive)
same,GLP1 secretion stimulation,[5],3.3% (inactive)
same,inhibition of viability,[6],10.9% (inactive)
same,viability decrease (inhibition),[7],30.9% (inactive)
same,viability decrease (inhibition),[8],-0.43% (inactive)
same,inhibition,[9],-7.36% (inactive)
same,mean signal,[10],268 (inactive)
same,red/green cell ratio (normalised),[11],0.88 (inactive)
same,normalised cell number,[11]; [18],1.09
same,normalised cell number,[11]; [19],0.97
same,remaining NAD,[13],10 nM (inactive)
same,luciferase signal,[14],44 AU (inactive)
same,inhibition,"[16]; at 0.5 µM, stronger effect = higher value",-12.4% (inactive) and -25.4% (inactive)
same,inhibition,"[16]; measured here: combination with BGB IC20, at 0.005 µM",-22.2% and -24.5%
same,inhibition,"[16]; measured here: combination with BGB IC40, at 0.005 µM",11.9% and -5.77%
same,inhibition,"[16]; measured here: combination with BGB IC40, at 0.05 µM",1.93% and -7.94%
same,inhibition,"[16]; measured here: combination with cisplatin, at 0.5 µM, stronger effect = higher value",-11.7% and -31.6%
same,inhibition,"[16]; measured here: combination with cisplatin, at 5 µM, stronger effect = higher value",-6.26% and -18.6%
same,inhibition,"[17]; BGB IC20 combo, at 0.005 µM",7.03% and -21.5%
same,inhibition,"[17]; BGB IC40 combo, at 0.005 µM",-26.9% and -29.6%
same,inhibition,"[17]; BGB IC40 combo, at 0.05 µM",-0.123% and -9.89%
same,inhibition,[17]; at 0.5 µM,-22.6% (inactive) and -21.9% (inactive)
same,inhibition,"[17]; cisplatin combo, at 0.05 µM",-0.123% and -9.89%
same,inhibition,"[17]; cisplatin combo, at 0.5 µM",-52.2% and -39.7%
same,inhibition,"[17]; cisplatin combo, at 5 µM",-11.7% and -29.5%
same,inhibition,"[17]; measured here: 5 uM single agent, at 5 µM",-3.29% and -15.7%
